The record followed here is PubChem BioAssay AID1508600 (Functional Genomics Laboratory (NCATS/FGL), 2020).

About 3,700 (7%) of roughly 53,000 sequences were called active. This is one part of a sample in which actives are shown more often than they occur. Unmarked numbers belong to inactive results.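 How the source made its calls: active means gene knockdowns whose robust z-score for IL-1 alpha signal is at least 2 or at most -2, so actives lie on both sides; inactive means the rest.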

A short description of the experiment: Components of the Cytosolic LPS Sensing Pathway: Gene Identification via Genome-wide siRNA Screen.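 Further: robust z of the log signal after scaling to non-targeting control siRNA wells of the plate.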 The settings on record: RAW264.7 macrophages, IL-1a HTRF, actives lie on both sides, screened at 100 nM (by protocol), cells primed 5 h with Pam3CSK4 first. The procedure, abridged: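 Cells (RAW264.7, 1×10^4 per well) were transfected with siRNA at 100 nM and cultured 48h at 37 degrees C. Pam3CSK4 was added for 5 hours; LipidA transfection followed for 24 hour. IL-1a was then measured by HTRF.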
A general note: TR-FRET usually uses a lanthanide donor and a delayed reading to cut background.
On to GCCCGUUCCACUUUUGGAGTT against Nedd1, for which the z-score was 2.2 (active).

As for CGGUCUAAAUUUCCGGUCATT against Elane, the z-score was -0.205.

Regarding CCUAAUGUUUAGAUCCAUATT against Gcm2, the z-score is 0.11.

For the sequence GGCCGAGAAGAUCAAAGCATT against Mrpl12, the z-score was -0.116.

Consider GCCUCUUAAUUUUAAGCUGTT against Gpr82, for which the z-score was -0.505.

As to GGCUCAAAGCCAAUCUGAATT against Recql4, the z-score was 2.06 (active).

Turning to GGAGCUUCGGGAGAUGAUUTT against Fdxr, the z-score is 0.357.

In the case of GGAUUGGAUAUUGAGAAGGTT against Rexo2, the z-score is -1.72.

GGAUUUCAGAAAGUGGCCUTT against Acad8: the z-score is -1.22.

Regarding GGCACGAUUUGCUUAUUUUTT against Usf2, the z-score was 0.0682.

Take GCUUGACGCGAACUUACCATT against Endog: the z-score was 2.35 (active).

For the sequence UAGUCACAAGGUUUGAAACTT against Fbxw24, the z-score was -0.822.

Take GGAGUAUUACCUGGUUAAGTT against Suv39h1: the z-score was -1.18.

Regarding GGCUAAAACAGGAAAUCUGTT against Mip, the z-score was -0.398.

In the case of GGAGACAAUGGACAAGAAGTT against Dnal4, the z-score was 0.272.

With CCUGUUAAACAGGACUAGUTT against Tmem263, the z-score is -1.51.

On to GGUCAAUUAUGAAGAGUUUTT against Calm3, for which the z-score was 3.04 (active).

For the sequence GCAUACAACUGUUCAUAGATT against Nsrp1, the z-score was -0.476.

Take GCAUCAAUUCCCAAACCUUTT against Selenov: the z-score is -0.0263.

In the case of CCCGAAUCUCAGCGUAGAATT against Gm5617, the z-score was -0.853.

Take GGUACACCAAGGCUUGCUATT against Coq8b: the z-score is -0.343.

For the sequence GGAAGUCAGACAGAUUUAATT against Prss33, the z-score was 2.69 (active).

On to GCUGAUGUCUCAACCUAGATT against Zkscan2, for which the z-score was -1.72.

With CCUUCUCUUUGCUCUAUGUTT against Olfr1284, the z-score is -0.647.

Take GCUCUGCCUUCAGAUGACGTT against Olfr173: the z-score was -0.26.

As for GCCAAGAAAAUCAAGUCUCTT against Pknox2, the z-score was 0.892.

Take GGCAAUAAAUAUCCAGAAATT against Crygn: the z-score was 1.02.

For GGCAGUUAUUUCUAUCUUATT against 1700018F24Rik, the z-score was 0.683.

In the case of GGAUUUGAGUGGUAAUGAATT against Tm2d1, the z-score was -2.2 (active).

Turning to GGAUCCCAGAUUGAAAACUTT against Rnf5, the z-score was -0.92.

Take GGAACCUAUUGCUGUUUUATT against Map2k3: the z-score was -0.756.

Regarding CCUACUACAUCCGCUACUGTT against Apba2, the z-score was -0.366.

For GGCCAAUAAAGAAACAAACTT against Cst9, the z-score was 1.08.

Turning to GGUCUGCUAUGAAAUUAUGTT against Tmem14c, the z-score is -0.537.

GGAUGAGGUGAACUGAGGGTT against Tmem150b: the z-score was 0.777.

Turning to GAGUAUCAUUUCCUGUUUUTT against Olfr389, the z-score is -0.395.

In the case of GGAAAUGUACAAGACUGAUTT against Anxa2, the z-score is 2.29 (active).

With GGACAUCAAUUCAACAGUUTT against Lifr, the z-score was -0.361.

As to GGAAAUAUGUGUCCGCACUTT against Mfap2, the z-score was -0.0699.

As to CCAGCUAUGUGUAUAAACCTT against Ppid, the z-score is -0.045.

Turning to GGACAGUGAAGAGGAUUCCTT against Anapc15, the z-score is -0.988.

Regarding GCUCGAGAUCGAAACAUACTT against Tmed5, the z-score is -1.13.

Regarding CGUGCUGGUAACGGAAUUGTT against Ptger2, the z-score is 2.29 (active).

As for GCCUUUACCCAAAUUAUCATT against Defb4, the z-score is 0.567.

On to GGGUAUGACCGGUAUUACATT against Atp5j2, for which the z-score is 0.213.

For GGACUGUUGAAUAAAACCUTT against Rnps1, the z-score was -2.29 (active).

In the case of CCCUUUAUUAUUCCACUGUTT against Olfr530, the z-score is -1.12.

Regarding GGCACCCUCAAGAAAGCGUTT against Nol6, the z-score is -1.34.

On to GGAGAUGAUUUUGAACUUCTT against Retreg3, for which the z-score was 2.73 (active).

As for GGCUGAUUCAUUUGGGAACTT against Olfr9, the z-score is 0.805.

Regarding GGACUACCUGUGUAUGCUCTT against Dcaf12l1, the z-score was 1.3.

For the sequence GGGCCAAGAUACCAAGAGUTT against Spout1, the z-score was -2.71 (active).

As for GGUCAUUUUGGGAUAUCAGTT against Lman1, the z-score was -1.19.

Take GCUCUACAUGAAAACACUGTT against Gpat4: the z-score was -0.28.

Consider CCCGACUGAAUGCUCGGAUTT against Rnf220, for which the z-score was 0.386.

Take CCAAAACCUCAUGCUGAAATT against Zfp758: the z-score is 0.396.

On to GCCCUCAACCAUAAUUCAATT against Zscan21, for which the z-score was 2.15 (active).

As for GGACAAGACCAUCUUCGAUTT against Sectm1a, the z-score was 0.21.

Take GGACAAGGCCAAGCUAUAATT against Cntnap2: the z-score is -1.47.

GCGAAUGUGUGUAUUCUGGTT against BC055324: the z-score is -0.791.

As to GAUUCUCCAUUGCCCAAUGTT against Lce1i, the z-score was 0.0132.

With GGUGGAUGAUAAUGUUCUUTT against Gcnt3, the z-score is 0.911.

As for GGGAGACGGCGAGGUUUUATT against Arl6ip4, the z-score was 2.89 (active).

As to CCGUCAGUGAAUUCUUGAATT against Birc5, the z-score was 0.342.

For GGAGUUUUUAUUCAAGGAATT against Slc35b3, the z-score is -1.07.

On to GGACGGUGACCUGUAUGAUTT against Cpxm1, for which the z-score is -2.4 (active).

As to GGAGGAUAUAAAAAAGAAGTT against L2hgdh, the z-score is 0.00317.

GGGCAAGUACAAGCGUAACTT against Jph4: the z-score was -1.5.

Regarding GGCCAAAGAAGAAAGUGACTT against Opn3, the z-score was -2.72 (active).

Turning to CCGCUUCUCUAGUGAAUAATT against Uros, the z-score is -1.56.

Regarding GGAGAAAAAAUUCUUAUCCTT against Prmt2, the z-score was -0.31.

On to GGAAGAUAUGAAGGGCUCATT against Mb, for which the z-score is -2.18 (active).

For CCUAGUGAAUCCUCUCGUATT against Eqtn, the z-score was 0.178.

For the sequence GGUACUCCUAGAACUCUACTT against 2410002F23Rik, the z-score is 1.01.

Turning to CCCUGAAGGCUUACUUUUUTT against Cfap299, the z-score was -0.231.

In the case of GGAUGCCAGAAGAAUAUUCTT against Pnlip, the z-score was 2.43 (active).

For GGCCAGAACCACCAAAGAATT against Zc2hc1a, the z-score is -0.753.

As to GGAAUUCCCAAGAGAAGGATT against Gk, the z-score was -5.27 (active).

For GGAGACGGAGCUGUUAGAUTT against Plcb1, the z-score was -0.104.

Turning to GGUAGAGAGCUCAACAGGGTT against Klrb1c, the z-score is 0.287.

Take GGAAAACCAAGACCACAAATT against Hmgn5: the z-score is 1.39.

Turning to GGUGAGCUUGGUUUCUAAATT against Gdf15, the z-score was 2.28 (active).

Take GUUACUUUGAUGUUGUCUATT against Pdgfrl: the z-score was 0.817.

For the sequence GGAGUUUGAAGACUUUUUGTT against Pstpip2, the z-score was 0.24.

For the sequence CGAACUUGUACAGAAGAAUTT against Slfn3, the z-score was -0.311.

As for GGGUCCUUUUUAGCUGUAGTT against Vdac1, the z-score is 3.83 (active).

For the sequence GGAAGUGAAGACCUUCUUCTT against St3gal4, the z-score was -0.898.

Turning to GGUCAGAAGUUAAUUUAUGTT against Rad23b, the z-score is -0.413.

Take GGUACAAGAUAUUGUGAAATT against Fgd3: the z-score is 0.0612.

As for GGAGAGCAGAUGUGAUUCUTT against Mrm2, the z-score is -0.561.

Turning to GGAUCUUUACUGCUUUGUGTT against Picalm, the z-score was 2.42 (active).

With GGUUUGUGGUGAACUUUCATT against Lgals9, the z-score was 0.707.

Turning to GCUUUCUGAAGUAGCAAAGTT against Nit2, the z-score is 0.42.

On to GGAUCAACAUGGUCUCCUCTT against Stambpl1, for which the z-score is -1.63.

Regarding GCAAGUGAAAUCCAAACAGTT against Nabp1, the z-score is -1.54.

For GGAAUACGACAGAACUCCATT against Extl1, the z-score was 0.218.

As for GCUAAAAUAUUAGGGAAGCTT against Timm29, the z-score was 0.429.

Turning to GCUCUGUGAGCGAAAGUUCTT against Synpo2, the z-score was 1.72.

With CCAUAAACGACGAAAUGAUTT against Usp11, the z-score is 0.189.

On to GGAGAAAAUCAACAAGAUCTT against Ppp2r2c, for which the z-score is -0.437.

With GGUUGGAAAUGAAAUCAAUTT against Erc2, the z-score was 2.36 (active).

Turning to CCAUUUAUGGGUUUUCUCUTT against Taar7b, the z-score is 0.12.

Regarding GCAACAAAUCAGAUUUGACTT against Dhdh, the z-score is 0.246.

As to GGCAUGAGACAAGCUAGUCTT against Mrgpre, the z-score was -0.463.

As for GAACGACAACCCGAUAAUGTT against Ttc9c, the z-score was -0.141.

Turning to GGUGACAGAUGUUUAUGAGTT against Ccdc28b, the z-score is -1.91.

Consider GCUAACCCUCGUUUAGAAGTT against Apol9b, for which the z-score is 0.529.

Take GCAAGUCUGGAUGGAUGAGTT against 1190005I06Rik: the z-score was -1.54.
